Counter-ions that a name gives are not always drawn.
Key:
Assay in all cases: cell proliferation relative to vehicle (% of vehicle); higher = less growth inhibition
Conditions in all cases: 72 h
[1] = system: U2932 TK216-resistant clone 2
How it was run: (§1)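 A library of 348 targeted inhibitors was screened against the ABC-DLBCL cell line U2932, using parental cells and two clones made resistant to an ETS-targeting agent through repeated exposure over almost a year. The cells were cultured at 37°C and 5% CO2 in medium containing 10% FBS and treated at 500 nM or 50 nM for 72 h, after which MTT was added for 4 h, stopped with 25% SDS, and absorbance was read on a Cytation 3. Proliferation is given as the percentage of proliferating cells relative to the vehicle, DMSO.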

[2] = system: U2932 TK216-resistant clone 3
How it was run: as §1

U2932 parental = system: U2932 parental
How it was run: as §1

| Compound | cell proliferation ([1]; 50 nM) | cell proliferation ([1]; 500 nM) | cell proliferation ([2]; 50 nM) | cell proliferation ([2]; 500 nM) | cell proliferation (U2932 parental; 50 nM) | cell proliferation (U2932 parental; 500 nM) |
| --- | --- | --- | --- | --- | --- | --- |
| COC1=CC(c2cc3ccccc3[nH]2)=N/C1=C\c1[nH]c(C)cc1C [Obatoclax Mesylate (GX15-070)] | 94.8 | 1.6 | 102 | 8.59 | 75.2 | 2.95 |
| CC(C)(C(=O)NCC(F)(F)C(F)(F)F)C(=O)N[C@@H]1C(=O)Nc2ccccc2-c2ccccc21 | 105 | 109 | 105 | 100 | 98.7 | 86.5 |
| COc1cc(CCc2cc(NC(=O)c3ccc(N4CC(C)NC(C)C4)cc3)n[nH]2)cc(OC)c1 (configuration not stated) | 102 | 101 | 103 | 102 | 98.4 | 95.6 |
| COc1cc(C(=O)N2CCC(N3CCN(C)CC3)CC2)ccc1Nc1ncc2c(n1)N(C)c1ccccc1C(=O)N2C | 104 | 92.2 | 100 | 100 | 105 | 101 |
| CO[C@@]12[C@H](COC(N)=O)C3=C(C(=O)C(C)=C(N)C3=O)N1C[C@@H]1N[C@@H]12 [Mitomycin C] | 94.8 | 13.8 | 96.6 | 26.4 | 91.3 | 35.8 |
| CCC[C@H](NC(=O)/C(C#N)=C/c1cccc(Br)n1)c1ccccc1 [Degrasyn (WP1130)] | 105 | 102 | 106 | 94.8 | 92.5 | 86.4 |
| O=C(CCCCCCC(=O)Nc1ccccc1)NO [Vorinostat (SAHA, MK0683)] | 108 | 91.3 | 107 | 88.9 | 98.2 | 81.6 |
| Cc1cc(CS(=O)(=O)c2ccccc2)cc(OCc2ccc(CN3CCC[C@@H]3CO)cc2)c1 | 105 | 90.6 | 106 | 97.9 | 97.2 | 107 |
| CS(=O)(=O)N1CCN(Cc2cc3nc(-c4cccc5[nH]ncc45)nc(N4CCOCC4)c3s2)CC1 | – | – | – | – | 85.4 | 49.1 |
| Cc1[nH]c2ccccc2c1CCNCc1ccc(/C=C/C(=O)NO)cc1 [Panobinostat (LBH589)] | 14.9 | 4.33 | 12.9 | 11.5 | 9.5 | 0.518 |
| COc1cc2c(Oc3ccc(NC(=O)C4(C(=O)Nc5ccc(F)cc5)CC4)cc3F)ccnc2cc1OCCCN1CCOCC1 | 101 | 69.7 | 98.3 | 66 | 92.7 | 58.9 |
| CCn1c(-c2nonc2N)nc2c(C#CC(C)(C)O)ncc(OC[C@H]3CCCNC3)c21 | 91.1 | 54.1 | 97 | 66.9 | 90.5 | 58.6 |
| Nc1nc(F)nc2c1ncn2[C@@H]1O[C@H](COP(=O)(O)O)[C@@H](O)[C@@H]1O [Fludarabine Phosphate] | 98.2 | 110 | 103 | 104 | 102 | 93.7 |
| COc1ccc(C(=O)C2CCN(CC(=O)N(Cc3nc4c(c(=O)[nH]3)COCC4)CC3CC3)CC2)cc1 | 99.7 | 95.3 | 92.2 | 93.6 | 97.7 | 97.5 |
| Cc1cnc(-c2cnc(NCCNc3ccc(C#N)cn3)nc2-c2ccc(Cl)cc2Cl)[nH]1 | 101 | 97.6 | 107 | 96.8 | 99.8 | 95 |
| Cc1[nH]c(/C=C2\C(=O)Nc3ccc(S(=O)(=O)Cc4c(Cl)cccc4Cl)cc32)c(C)c1C(=O)N1CCC[C@@H]1CN1CCCC1 | 108 | 92.4 | 103 | 90.5 | 102 | 96.8 |
| C[C@@H]1C[C@H]2[C@@H]3CCC4=CC(=O)C=C[C@]4(C)[C@@]3(F)[C@@H](O)C[C@]2(C)[C@@]1(O)C(=O)CO [Dexamethasone (DHAP)] | 76.1 | 79 | 80.9 | 71.2 | 77.4 | 74.2 |
| CCOc1cc(C(=O)N2CCC(N3CCN(C)CC3)CC2)ccc1Nc1ncc2c(n1)N(C1CCCC1)c1ccccc1C(=O)N2C | 95 | 74.3 | 95.4 | 65.4 | 94.8 | 75.5 |
| CCS(=O)(=O)N1CC(CC#N)(n2cc(-c3ncnc4[nH]ccc34)cn2)C1 | 107 | 118 | 111 | 104 | 104 | 105 |
| COc1cc(Nc2nc3ccccc3nc2NS(=O)(=O)c2ccc(NC(=O)c3ccc(C)c(OC)c3)cc2)cc(OC)c1 | 98.5 | 106 | 104 | 103 | 105 | 104 |
| CNC(=O)c1cc(Oc2ccc(NC(=O)Nc3ccc(Cl)c(C(F)(F)F)c3)c(F)c2)ccn1 [Regorafenib (BAY 73-4506)] | 103 | 116 | 105 | 107 | 105 | 105 |
| C[C@]1(c2nc3c(C(N)=O)cccc3[nH]2)CCCN1 [Veliparib (ABT-888)] | 90.3 | 91.5 | 98.8 | 80.8 | 87 | 96.6 |
| C=CC(=O)N1CCC[C@@H](n2nc(-c3ccc(Oc4ccccc4)cc3)c3c(N)ncnc32)C1 | – | – | – | – | 76 | 70.9 |
| CC[C@H](Nc1ncnc2[nH]cnc12)c1nc2cccc(F)c2c(=O)n1-c1ccccc1 [CAL-101 (Idelalisib, GS-1101)] | 103 | 109 | 97.8 | 99.3 | 92.6 | 96.6 |
| Cc1cccc(-c2[nH]c(CNc3ccccc3F)nc2-c2ccc3ncnn3c2)n1 | 106 | 102 | 99.6 | 106 | 104 | 98.6 |
